Data from ChEMBL document CHEMBL3988442, “University of Dundee, Small-Polar-MMV Screening Library” (2021).
For some assays here: Measured potencies and affinities stand elsewhere.

Experiments:
Parameters in all cases: scale not given: direction of the effect not stated beside the values
[1] = target: Protein translocase subunit SecA (Escherichia coli (strain K12)) (UniProt P10408); assay: Assay to Identify E. coli SecA ATPase Inhibitors; format: functional; settings: 30 µM
[2] = target: T1, Ubiquitin-activating enzyme e1, putative (Leishmania donovani (strain BPK282A1)) (UniProt E9BSI1); assay: Leishmania donovani Ubiquitin Activating Enzyme (LdE1); format: functional; settings: 30 µM
T1 sequence (whole entry): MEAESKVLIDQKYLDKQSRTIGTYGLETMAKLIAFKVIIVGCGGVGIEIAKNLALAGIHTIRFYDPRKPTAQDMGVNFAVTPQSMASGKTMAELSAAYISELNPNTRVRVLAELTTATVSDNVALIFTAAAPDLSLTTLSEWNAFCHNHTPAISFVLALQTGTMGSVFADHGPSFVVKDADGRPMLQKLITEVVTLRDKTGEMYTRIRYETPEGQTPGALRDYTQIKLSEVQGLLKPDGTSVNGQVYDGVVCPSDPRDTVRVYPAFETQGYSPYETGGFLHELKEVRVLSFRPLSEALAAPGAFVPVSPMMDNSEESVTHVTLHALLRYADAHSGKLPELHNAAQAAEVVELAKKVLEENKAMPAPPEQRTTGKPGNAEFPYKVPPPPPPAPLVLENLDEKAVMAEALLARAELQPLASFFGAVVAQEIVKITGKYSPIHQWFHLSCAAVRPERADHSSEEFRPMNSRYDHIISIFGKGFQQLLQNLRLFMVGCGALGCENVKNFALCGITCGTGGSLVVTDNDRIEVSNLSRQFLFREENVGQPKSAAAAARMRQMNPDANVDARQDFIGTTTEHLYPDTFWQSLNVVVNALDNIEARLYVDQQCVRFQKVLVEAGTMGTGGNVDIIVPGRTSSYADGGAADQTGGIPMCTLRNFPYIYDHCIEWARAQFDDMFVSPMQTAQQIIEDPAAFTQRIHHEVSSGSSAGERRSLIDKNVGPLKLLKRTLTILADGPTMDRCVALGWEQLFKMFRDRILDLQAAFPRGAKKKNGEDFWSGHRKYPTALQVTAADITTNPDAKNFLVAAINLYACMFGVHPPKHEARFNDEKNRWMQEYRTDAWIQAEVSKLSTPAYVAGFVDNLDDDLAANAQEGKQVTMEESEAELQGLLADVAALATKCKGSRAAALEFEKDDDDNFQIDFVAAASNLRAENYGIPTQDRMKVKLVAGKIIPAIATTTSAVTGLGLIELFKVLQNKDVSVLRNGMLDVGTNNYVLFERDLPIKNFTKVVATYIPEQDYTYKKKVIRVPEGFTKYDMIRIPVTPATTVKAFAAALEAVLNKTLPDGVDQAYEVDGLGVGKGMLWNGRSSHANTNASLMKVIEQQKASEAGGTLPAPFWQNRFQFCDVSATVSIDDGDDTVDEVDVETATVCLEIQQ

[3] = target: AMP-activated protein kinase, AMPK (Homo sapiens) (UniProt P54646+O43741+P54619+Q9UGJ0+Q9Y478+Q13131+Q9UGI9); assay: AMP-dependent Kinase enzyme assay. An in vitro enzyme assay that detects ADP turnover that is directly proportional to AMPK activity. This uses naive AMPK that is activated during the assay with MK-8722; format: functional; settings: 30 µM
[4] = target: Sialic acid-binding Ig-like lectin 9 (Homo sapiens) (UniProt Q9Y336); assay: Hs-Siglec9 ALPHAscreen SOP 20170721; settings: 10 µM
Sialic acid-binding Ig-like lectin 9 (Homo sapiens), sequence (Q9Y336 whole entry): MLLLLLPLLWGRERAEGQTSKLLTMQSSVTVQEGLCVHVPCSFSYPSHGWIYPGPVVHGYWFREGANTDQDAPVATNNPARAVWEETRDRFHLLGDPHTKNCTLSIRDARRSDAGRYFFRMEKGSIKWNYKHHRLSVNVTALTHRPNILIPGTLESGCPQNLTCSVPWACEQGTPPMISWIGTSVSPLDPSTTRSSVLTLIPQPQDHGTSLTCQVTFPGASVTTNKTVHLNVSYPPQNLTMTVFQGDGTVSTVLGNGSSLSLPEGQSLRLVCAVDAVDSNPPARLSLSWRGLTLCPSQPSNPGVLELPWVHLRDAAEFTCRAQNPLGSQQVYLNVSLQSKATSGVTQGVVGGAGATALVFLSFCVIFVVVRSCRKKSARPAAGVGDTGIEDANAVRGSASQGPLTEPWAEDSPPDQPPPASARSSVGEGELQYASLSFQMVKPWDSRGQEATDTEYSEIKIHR

[5] = tested on: Trypanosoma cruzi; assay: Trypanosoma cruzi phosphomannomutase and mannose-1-phosphate guanylyltransferase assay; format: functional; settings: 10 µM
[6] = target: T2, Arginase-2, mitochondrial (Homo sapiens) (UniProt P78540); assay: in vitro enzyme assay to detect the production of urea directly proportional to the activity of Arginase II; format: functional; settings: 33.3 µM; also: in the data most compounds retested in dose-response had high values
T2 sequence (whole entry): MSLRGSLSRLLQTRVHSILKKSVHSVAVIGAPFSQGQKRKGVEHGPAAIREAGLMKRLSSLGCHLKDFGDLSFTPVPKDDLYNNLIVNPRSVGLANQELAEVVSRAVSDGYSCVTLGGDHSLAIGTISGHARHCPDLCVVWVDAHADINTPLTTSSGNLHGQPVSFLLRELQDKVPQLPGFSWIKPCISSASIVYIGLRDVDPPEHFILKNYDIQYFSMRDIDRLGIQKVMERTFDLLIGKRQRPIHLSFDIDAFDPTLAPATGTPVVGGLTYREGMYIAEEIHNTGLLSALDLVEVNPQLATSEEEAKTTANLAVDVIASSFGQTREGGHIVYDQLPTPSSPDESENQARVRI

[7] = target: T3, Proteasome subunit beta (Trypanosoma cruzi) (UniProt O96673); assay: Trypanosoma cruzi proteasome chymotrypsin-like activity (TcProtChymo) assay.; also: in the data most compounds retested in dose-response had high values; format: functional; settings: 9.37 µM
T3 sequence (whole entry): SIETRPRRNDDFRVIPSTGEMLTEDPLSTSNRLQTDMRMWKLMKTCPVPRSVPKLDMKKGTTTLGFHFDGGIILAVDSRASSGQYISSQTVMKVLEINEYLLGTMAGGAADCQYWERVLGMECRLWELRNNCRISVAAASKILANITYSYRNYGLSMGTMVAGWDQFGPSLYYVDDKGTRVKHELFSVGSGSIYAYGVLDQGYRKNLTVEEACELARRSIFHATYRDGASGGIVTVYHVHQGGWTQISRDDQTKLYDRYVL

[8] = species on record: Homo sapiens; assay: To identify inhibition of the IFN signalling (Jak-Stat) pathway via expression of an eGFP reporter gene under the control of an IFN-stimulated response element (ISRE) containing MxA promoter.; format: functional; settings: 30 µM
[9] = target: T4, Tyrosyl-tRNA synthetase, putative (Trypanosoma cruzi (strain CL Brener)) (UniProt Q4DSP6); assay: Trypanosoma cruzi tyrosyl tRNA synthetase (TcYRS) _High Tyrosine SOP; format: functional; settings: 30 µM; also: in the data most compounds retested in dose-response had high values
T4 sequence (whole entry): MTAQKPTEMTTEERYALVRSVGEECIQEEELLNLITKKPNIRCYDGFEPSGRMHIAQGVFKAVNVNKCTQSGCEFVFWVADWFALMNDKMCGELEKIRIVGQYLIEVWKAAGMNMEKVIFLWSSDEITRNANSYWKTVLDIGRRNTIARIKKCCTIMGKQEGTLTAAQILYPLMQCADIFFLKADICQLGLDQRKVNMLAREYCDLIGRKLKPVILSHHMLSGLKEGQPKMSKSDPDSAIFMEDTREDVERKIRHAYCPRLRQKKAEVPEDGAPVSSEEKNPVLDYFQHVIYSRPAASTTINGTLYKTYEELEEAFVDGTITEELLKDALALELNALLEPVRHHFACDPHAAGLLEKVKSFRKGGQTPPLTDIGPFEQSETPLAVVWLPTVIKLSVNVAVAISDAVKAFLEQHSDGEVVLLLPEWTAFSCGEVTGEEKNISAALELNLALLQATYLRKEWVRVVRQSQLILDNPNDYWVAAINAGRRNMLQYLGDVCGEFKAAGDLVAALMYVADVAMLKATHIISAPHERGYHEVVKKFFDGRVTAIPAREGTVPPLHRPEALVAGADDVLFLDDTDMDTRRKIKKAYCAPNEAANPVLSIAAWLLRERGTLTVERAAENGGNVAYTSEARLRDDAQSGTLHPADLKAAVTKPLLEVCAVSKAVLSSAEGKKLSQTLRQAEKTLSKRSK

[10] = target: T4, Tyrosyl-tRNA synthetase, putative (Trypanosoma cruzi (strain CL Brener)); assay: Trypanosoma cruzi tyrosyl tRNA synthetase (TcYRS) SOP; format: functional; settings: 30 µM
[11] = target: Chromo domain-containing protein 1 (Saccharomyces cerevisiae (strain ATCC 204508 / S288c) (Baker's yeast)) (UniProt P32657); assay: ScCHD-1 Enzyme Inhibition Assay; format: functional; settings: 30 µM; also: in the data most compounds retested in dose-response had high values
Chromo domain-containing protein 1 (Saccharomyces cerevisiae (strain ATCC 204508 / S288c) (Baker's yeast)), sequence (P32657 whole entry, the tested form may be a part): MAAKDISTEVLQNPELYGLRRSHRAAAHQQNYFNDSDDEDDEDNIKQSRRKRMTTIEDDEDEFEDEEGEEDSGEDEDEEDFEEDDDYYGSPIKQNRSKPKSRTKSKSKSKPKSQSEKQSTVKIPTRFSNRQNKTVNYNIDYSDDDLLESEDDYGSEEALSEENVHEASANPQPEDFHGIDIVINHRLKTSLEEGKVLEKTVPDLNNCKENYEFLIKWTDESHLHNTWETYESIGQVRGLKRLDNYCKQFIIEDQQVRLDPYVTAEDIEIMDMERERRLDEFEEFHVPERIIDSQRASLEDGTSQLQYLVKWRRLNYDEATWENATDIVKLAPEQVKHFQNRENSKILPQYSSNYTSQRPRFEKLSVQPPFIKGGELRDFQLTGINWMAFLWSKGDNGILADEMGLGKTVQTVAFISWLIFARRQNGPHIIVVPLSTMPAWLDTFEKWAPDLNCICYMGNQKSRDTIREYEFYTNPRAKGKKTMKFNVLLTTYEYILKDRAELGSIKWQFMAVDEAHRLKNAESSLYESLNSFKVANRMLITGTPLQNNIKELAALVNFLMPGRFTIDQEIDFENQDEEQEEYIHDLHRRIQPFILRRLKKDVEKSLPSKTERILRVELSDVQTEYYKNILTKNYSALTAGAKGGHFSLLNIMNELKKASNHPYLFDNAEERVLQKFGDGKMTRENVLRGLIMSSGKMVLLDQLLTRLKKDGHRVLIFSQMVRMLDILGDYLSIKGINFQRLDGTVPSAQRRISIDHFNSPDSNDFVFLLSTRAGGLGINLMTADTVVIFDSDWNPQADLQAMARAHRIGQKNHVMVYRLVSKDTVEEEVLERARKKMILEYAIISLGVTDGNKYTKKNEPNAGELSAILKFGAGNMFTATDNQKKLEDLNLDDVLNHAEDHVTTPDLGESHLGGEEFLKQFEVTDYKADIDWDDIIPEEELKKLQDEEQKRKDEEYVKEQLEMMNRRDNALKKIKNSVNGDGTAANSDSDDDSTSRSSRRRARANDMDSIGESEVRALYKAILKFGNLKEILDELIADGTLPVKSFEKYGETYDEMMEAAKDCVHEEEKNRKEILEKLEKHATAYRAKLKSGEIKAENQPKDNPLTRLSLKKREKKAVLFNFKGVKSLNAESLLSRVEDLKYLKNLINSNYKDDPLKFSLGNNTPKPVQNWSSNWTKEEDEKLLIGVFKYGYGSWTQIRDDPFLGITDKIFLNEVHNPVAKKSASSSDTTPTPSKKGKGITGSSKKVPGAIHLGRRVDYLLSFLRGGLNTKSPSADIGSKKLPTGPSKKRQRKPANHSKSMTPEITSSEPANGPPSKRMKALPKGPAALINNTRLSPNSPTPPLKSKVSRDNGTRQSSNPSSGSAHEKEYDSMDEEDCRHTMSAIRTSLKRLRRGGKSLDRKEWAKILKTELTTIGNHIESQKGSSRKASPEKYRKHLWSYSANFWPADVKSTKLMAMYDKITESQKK

Protein translocase subunit SecA (Escherichia coli (strain K12)), sequence (P10408 whole entry): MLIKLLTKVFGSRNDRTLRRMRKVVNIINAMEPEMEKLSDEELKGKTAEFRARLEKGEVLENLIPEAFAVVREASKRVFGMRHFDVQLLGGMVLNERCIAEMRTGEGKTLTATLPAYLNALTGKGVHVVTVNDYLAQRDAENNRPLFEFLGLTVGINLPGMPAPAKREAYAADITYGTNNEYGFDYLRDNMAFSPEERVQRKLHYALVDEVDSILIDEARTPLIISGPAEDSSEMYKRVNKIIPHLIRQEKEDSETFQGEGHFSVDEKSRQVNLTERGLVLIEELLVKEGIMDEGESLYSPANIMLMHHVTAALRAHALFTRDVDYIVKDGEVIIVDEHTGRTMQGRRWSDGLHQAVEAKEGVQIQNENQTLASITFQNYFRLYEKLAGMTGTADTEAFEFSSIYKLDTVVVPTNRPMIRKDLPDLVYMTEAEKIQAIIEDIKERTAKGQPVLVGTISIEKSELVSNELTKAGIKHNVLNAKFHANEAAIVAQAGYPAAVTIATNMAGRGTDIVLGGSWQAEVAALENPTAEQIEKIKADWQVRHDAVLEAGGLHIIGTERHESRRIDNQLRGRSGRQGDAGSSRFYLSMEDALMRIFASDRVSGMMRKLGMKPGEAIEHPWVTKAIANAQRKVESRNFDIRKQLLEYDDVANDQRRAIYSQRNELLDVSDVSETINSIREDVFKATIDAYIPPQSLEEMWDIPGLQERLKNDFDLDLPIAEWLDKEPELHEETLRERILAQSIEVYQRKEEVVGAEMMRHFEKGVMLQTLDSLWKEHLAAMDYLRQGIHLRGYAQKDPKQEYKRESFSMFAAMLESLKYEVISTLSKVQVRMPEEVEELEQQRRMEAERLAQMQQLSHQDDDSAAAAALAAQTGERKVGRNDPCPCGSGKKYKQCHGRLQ

Row | Compound | Percent Effect [1] [%] | Percent Effect [2] [%] | Percent Effect [3] [%] | Percent Effect [4] [%] | Percent Effect [5] [%] | Percent Effect [6] [%] | Percent Effect [7] [%] | Percent Effect [8] [%] | Percent Effect [9] [%] | Percent Effect [10] [%] | Percent Effect [11] [%]
1 | Cc1ccc(CN2CCCC3(COCCN(Cc4c[nH]nn4)C3)C2)o1 (configuration not stated) | -2.92 | 2.67 | 3.3 | 8.61 | 0.965 | -22.8 | 0.855 | 4.18 | 7.29 | 10 | -3.22
2 | CCN(Cc1ccccc1)C(=O)CN1CCCC(Cn2cncn2)C1 (configuration not stated) | -8.07 | 21.1 | -3.72 | 18.3 | 3.64 | 2.16 | 8.38 | -4.88 | -4.43 | 23.5 | -6.71
3 | CC(C)OCCOCc1cccc(NC(=O)NCCn2ccnc2)c1 | -0.877 | 10.4 | -2.37 | 9.62 | 5.61 | -1.38 | 8.65 | -0.82 | -1.07 | 3.7 | -7.91
4 | Cc1cccc(-c2nc(CN3CCc4cnc(C)nc4C3)no2)c1 | -6.65 | 7.79 | 64 | 10.5 | 0.374 | 1.42 | 0.169 | -1.99 | 10.7 | 9.76 | -4.89
5 | Cc1cc(CN(C)C(=O)NC2CCS(=O)(=O)C2)no1 (configuration not stated) | -1.09 | 13 | -2.73 | -9.19 | 6.37 | 6.11 | 11.2 | 6.33 | 4.76 | 18.8 | -18.4
6 | Cc1c(Br)cccc1C(=O)NC(C)CN1CCCC1=O (configuration not stated) | -3.78 | 2.74 | -2.6 | -6.12 | -2.35 | 0.909 | 7.1 | 10 | 1.07 | 5 | -5.51
7 | CC(C)Cc1noc(CN2CCOCC2)n1 | -1.04 | 7.89 | -1.16 | 2.11 | 2.07 | 1.15 | 15.7 | -19.8 | 5.39 | 12.2 | -7.16
8 | CCNc1cc2c(nn1)CCN(C(=O)Cc1noc3ccccc13)C2 | -6.38 | 13.2 | -1.77 | 6.44 | 5.51 | 0 | -3.47 | 5.21 | 4.43 | 16.1 | -4.69
9 | CCC(=O)N1CCC2(CC1)c1nc[nH]c1CCN2S(C)(=O)=O | -5.57 | 12.5 | -6.81 | 9.02 | 4.18 | 23 | 11.8 | 13.6 | 5.26 | 10.3 | -5.69
10 | CCn1cc(CNC2CC(=O)N(CCc3cccc(Cl)c3)C2)cn1 (configuration not stated) | -5.27 | 8.22 | 1.5 | 35.6 | 0.397 | -3.99 | 8.65 | 2.71 | 2.08 | 8.64 | -4.3
11 | CCOCCCNC(=O)c1nn(CC)cc1Cl | -0.389 | 14.7 | -2.38 | -8.09 | 3.14 | -8.28 | 12.8 | 18.8 | 5.29 | 12.8 | -10.4
12 | CS(=O)(=O)c1ccccc1C(=O)NCC1Cc2ccccc2O1 (configuration not stated) | -1.96 | 11 | -2.95 | 0.634 | -4.31 | 0.455 | 19 | 20.8 | 4.3 | 7.5 | -5.76
13 | COc1ccc2c(c1)CCCN2Cc1nc2c(cnn2C)c(=O)[nH]1 | -3.64 | 20.2 | -9.32 | -0.208 | -2.36 | 2.28 | 3.52 | 3.6 | 9.36 | 16.5 | -5.55
14 | CC(=O)N1CCC2(CC1)COCCN2CCN(C)C | -1.15 | 5.33 | 0.268 | 4.02 | -4.25 | -26.3 | 3.59 | -11.5 | 2.08 | -25 | -5.07
15 | CCn1c(NCc2ccco2)nc2c(C)nn(C)c2c1=O | -2.68 | 20 | 4.54 | -6.91 | 3.93 | 92.8 | 22.6 | 7.87 | 9.52 | 17.9 | -14
16 | O=C(NCC1CCOC1)N1CCN(Cc2ccc3c(c2)CCO3)CC1 (configuration not stated) | -2.3 | 15.8 | -4.31 | -5.79 | 2.33 | -5.4 | 4.99 | -17.4 | 9.36 | 23.5 | -7.08
17 | CN(Cc1cc2c(cc1OC(F)F)OCO2)Cc1nccn1C | -4.78 | 2.7 | -4.36 | 4 | 1.27 | -0.744 | 5.58 | 0.0596 | 3.23 | 6.17 | -1.72
18 | c1cnc(NCc2cncc3c2CCN(Cc2cccs2)C3)nc1 | -0.336 | 10.7 | 8.51 | -0.683 | -7.28 | 2.1 | 9.43 | 12.1 | 3.19 | 8.97 | -5.11
19 | Cc1c[nH]c(CN(C)C(=O)C2CC(=O)N(Cc3ccncc3)C2)n1 (configuration not stated) | -3.45 | 5.41 | -2.63 | -5.87 | -5.77 | -1.24 | 8.33 | 0.971 | -1.07 | 1.24 | -4.02
20 | COCCO[C@H]1CCN(C(=O)c2ccno2)[C@H]1Cc1cnn(C)c1 | -1.65 | -2.7 | -2.17 | -4.71 | -2.54 | 1.67 | 2.79 | -28.8 | 4.95 | -3.66 | 1.61
21 | CN(CCC#N)C(=O)CN1CCCC1c1ccsc1 (configuration not stated) | -7.51 | 0 | -7.58 | 1.78 | -3.62 | 0.924 | -1.26 | 11.9 | -2.97 | -1.22 | 7.91
22 | COC(=O)CN(C)C1CCc2ccccc21 (configuration not stated) | -0.581 | 15.8 | 1.01 | 8.14 | 1.5 | 5.36 | 18.4 | -4.6 | 7.35 | 9.76 | -8.13
